Test [1] is described as follows: qHTS assay to identify small molecule antagonists of the estrogen related receptor (ERR) signaling pathway from Tox21 library - cell viability counter screen (AID 1224834). Note: nearly all actives have a fitted effect of over 30% in size. A digest of the protocol:
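ERR reporter cells were plated 6 h before compound addition, then exposed to test compounds in DMSO for 17.5 h at 37 C. Viability was read as CellTiter-Fluor fluorescence after a 30-minute incubation at 37 C.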

Test [2] in a line: qHTS assay to identify small molecule antagonists of the estrogen related receptor signaling pathway with the pleiotropic PPARgamma coactivator (PGC) from Tox21 10K library - cell viability counter screen (AID 1224840; active = well fitted cell-killing curve with a large enough effect in the repeat runs, not every such curve was filed as active; note: nearly all actives have a fitted effect of over 40% in size). Summed up:
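PGC/ERR cells were seeded at 2,000 cells/well and left 6 hours at 37 C/5% CO2 before pin-tool addition of compounds in DMSO. After 17.5 hours at 37 C, CellTiter-Fluor was added and fluorescence read 30 minutes later.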

A short description of test [3]: qHTS assay to identify small molecule antagonists of the estrogen related receptor signaling pathway with the pleiotropic PPARgamma coactivator (PGC) from Tox21 10K library (AID 1224841; call rule not given here; note: actives are mostly falling curves and most rising ones were filed inactive; nearly all actives have a fitted effect of over 50% in size). A digest of the protocol: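 PGC/ERR reporter cells were seeded at 2,000 cells/well and held 6 hours at 37 C/5% CO2 before pin-tool addition of compounds in DMSO. After 18 hours at 37 C, One-Glo was added and luminescence read after 30 minutes at room temperature.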

The nature of test [4]: qHTS assay to identify small molecule agonists of the estrogen related receptor signaling pathway with the pleiotropic PPARgamma coactivator (PGC) from Tox21 10K library (AID 1224842). Note: nearly all actives have a fitted effect of over 15% in size. A digest of the protocol: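 Luminescence from One-Glo (30 min, room temperature) measured after PGC/ERR cells had 18 h at 37 C with pinned compound (23 nL in DMSO). Cells had been seeded at 2,000 per well and pre-incubated 6 h.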

Test [5] is described as follows: qHTS assay to identify small molecule agonists of the estrogen related receptor (ERR) signaling pathway from Tox21 library (AID 1224849; calls by dose curve; note: nearly all actives have a fitted effect of over 15% in size). The conditions noted are these: ERR reporter cell line, ONE-Glo luciferase, 18 h; at 92.4 µM (top of the series) unless noted. Summed up: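 ERR reporter cell line (NTP) seeded, rested 6 h at 37 C/5% CO2, then pinned with Tox21 compounds in DMSO. After 18 h at 37 C, ONE-Glo luciferase luminescence was read following 30 min at room temperature.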

Test [6] addresses Acetylcholinesterase (Homo sapiens) (UniProt P22303). Nature of the test: Acetylcholinesterase (AChE) small molecule antagonists: colormetric cell-based qHTS assay (AID 1347395; calls by dose curve; note: nearly all actives have a fitted effect of over 30% in size). Summed up:
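Colorimetric read-out: DTNB detects thiocholine released when cellular AChE in SH-SY5Y cells hydrolyses acetylthiocholine. Cells attached overnight, received compound for 30 min at 37 C, then substrate mix for 90 min at 37 C.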

The target is the same in test [7]. Nature of the test: Acetylcholinesterase (AChE) small molecule antagonists: enzyme-based qHTS assay (AID 1347397; calls by dose curve; note: nearly all actives have a fitted effect of over 55% in size). The conditions noted are these: Potency: AChE enzyme activity inhibition; outcome: AChE enzyme activity inhibition. A digest of the protocol:
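Absorbance-based detection of thiocholine with DTNB served as the read-out. Recombinant human AChE was exposed to compound for 30 min at RT before a 10 min RT incubation with acetylthiocholine.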

The target is the same in test [8]. As to the kind of experiment: Acetylcholinesterase (AChE) small molecule antagonists: fluorescence cell-based qHTS assay (AID 1347398; calls by dose curve; note: nearly all actives have a fitted effect of over 50% in size). The note with it: Potency: AChE activity; outcome: AChE activity. Summed up: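 Fluorimetric cell-based assay: intact SH-SY5Y cells, 30 min compound preincubation at 37 C, acetylthiocholine substrate with thiol probe Thiolite Green, 40 min RT development, fluorescence 490/520 nm.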

The target is the same in test [9]. Nature of the test: Acetylcholinesterase (AChE) small molecule antagonists: enzyme-based qHTS assay with human liver microsomes (AID 1347399; calls by dose curve; note: nearly all actives have a fitted effect of over 60% in size). The conditions noted are these: Potency: qHTS inhibition; outcome: qHTS inhibition. Summed up:
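Recombinant human AChE (50 mU/mL in the enzyme mix) and human liver microsomes (0.25 mg/mL final) were preincubated with compound and NADPH (0.25 mg/mL final) for 30 min at 37 C. Acetylthiocholine/DTNB was then added; thiocholine was read colorimetrically after 10 min at room temperature.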

Test [10] has as its target Glucocorticoid receptor (Homo sapiens) (UniProt P04150). Nature of the test: qHTS assay to identify small molecule antagonists of the glucocorticoid receptor (GR) signaling pathway (AID 720692; active = well fitted inhibition curve with a large enough effect in the signal ratio in the repeat runs, not every such curve was filed as active; the % refers to the signal ratio; note: potency is the fitted concentration of half-maximal effect). A digest of the protocol: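 GR-bla HeLa cells (beta-lactamase reporter under glucocorticoid response element) were pre-plated 4 h at 37 C, treated with compounds plus 5 nM dexamethasone (final) for 18 h, then read by LiveBLAzer B/G FRET fluorescence after 2 h.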

Test [11] is described as follows: Caspase-3/7 induction in HepG2 cells by small molecules, qHTS assay (AID 1346978). Note: nearly all actives have a fitted effect of over 15% in size. A digest of the protocol:
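Caspase-3/7 induction was measured by Caspase-Glo 3/7 luminescence (30 min, room temperature) after a 17 hr compound exposure of wild-type HepG2 cells seeded at 2,000 per well and pre-incubated 5 hr.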

The nature of test [12]: qHTS assay for small molecule disruptors of the mitochondrial membrane potential (AID 720635). Summed up: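 Mitochondrial membrane potential tracked with Mito-MPS dye, red aggregates (ex 540/em 590 nm) against green monomers (ex 490/em 535 nm). Compound treatment 1 hr at 37C, dye 30 min in HepG2.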
The nature of test [13]: qHTS assay for identifying genotoxic compounds that show differential cytotoxicity against isogenic chicken DT40 cell lines with known DNA damage response pathways - Rad54/Ku70 mutant cell line (AID 743015). Note: nearly all actives have a fitted effect of over 60% in size. Note: potency is the fitted concentration of half-maximal effect.
The target of test [14] is Androgen receptor (Homo sapiens) (UniProt P10275). Nature of the test: qHTS assay to identify small molecule antagonists of the androgen receptor (AR) signaling pathway (AID 743035; active = well fitted inhibition curve with a large enough effect in the signal ratio in the repeat runs, not every such curve was filed as active; the % refers to the signal ratio). Summed up:
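HEK293 cells stably carrying a UAS-driven beta-lactamase reporter (AR-UAS-bla GripTite) were plated for 4 h at 37C, then given compound and the agonist R1881 and incubated 16 h. Reporter activity was read by LiveBLAzer B/G FRET fluorescence after 2 h at room temperature.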

Test [15] shares this target. As to the kind of experiment: qHTS assay to identify small molecule agonists of the androgen receptor (AR) signaling pathway (AID 743036; active = well fitted activation curve with a large enough effect in the signal ratio in the repeat runs, with a control signal flat, not every such curve was filed as active; the % refers to the signal ratio). Summed up:
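Fluorescence from a beta-lactamase FRET substrate served as read-out in AR-UAS-bla GripTite HEK293 cells. Cells were treated with DMSO-dissolved compounds for 16 h at 37C, then with LiveBLAzer B/G substrate for 2 h at room temperature.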

For test [16] the target is unchanged. Nature of the test: qHTS assay to identify small molecule agonists of the androgen receptor (AR) signaling pathway using the MDA cell line (AID 743040; note: nearly all actives have a fitted effect of over 20% in size; note: potency is the fitted concentration of half-maximal effect). A digest of the protocol: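 After a 5 h incubation at 37C and 0% CO2, MDA-kb2 reporter cells were dosed with compounds in DMSO and kept 16 h under the same conditions. Luciferase activity was then read as luminescence with ONE-Glo.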

The target is the same in test [17]. Nature of the test: qHTS assay to identify small molecule antagonists of the androgen receptor (AR) signaling pathway using the MDA cell line (AID 743042; note: nearly all actives have a fitted effect of over 55% in size; note: potency is the fitted concentration of half-maximal effect). A digest of the protocol: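 Antagonist mode: compounds plus R1881 agonist added to MDA-kb2 AR-luc cells, incubated 16 h at 37C. Luciferase reporter luminescence quantified, with multiplexed CellTiter-Fluor readout for cell viability.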

In test [18] the target is Estrogen receptor (Homo sapiens) (UniProt P03372). Nature of the test: qHTS assay to identify small molecule antagonists of the estrogen receptor alpha (ER-alpha) signaling pathway (AID 743069; active = well fitted curve in the direction sought with a large enough effect in the signal ratio in the repeat runs, not every such curve was filed as active; the % refers to the signal ratio). Summed up: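 Compound effects are measured against 17beta-estradiol stimulation in HEK293 cells with a UAS-controlled beta-lactamase reporter for ER-alpha. Exposure lasts 18 hr at 37C; LiveBLAzer B/G FRET substrate follows for 2 hr at room temperature.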
Sequence of Estrogen receptor (Homo sapiens) (P03372 whole entry, looked up): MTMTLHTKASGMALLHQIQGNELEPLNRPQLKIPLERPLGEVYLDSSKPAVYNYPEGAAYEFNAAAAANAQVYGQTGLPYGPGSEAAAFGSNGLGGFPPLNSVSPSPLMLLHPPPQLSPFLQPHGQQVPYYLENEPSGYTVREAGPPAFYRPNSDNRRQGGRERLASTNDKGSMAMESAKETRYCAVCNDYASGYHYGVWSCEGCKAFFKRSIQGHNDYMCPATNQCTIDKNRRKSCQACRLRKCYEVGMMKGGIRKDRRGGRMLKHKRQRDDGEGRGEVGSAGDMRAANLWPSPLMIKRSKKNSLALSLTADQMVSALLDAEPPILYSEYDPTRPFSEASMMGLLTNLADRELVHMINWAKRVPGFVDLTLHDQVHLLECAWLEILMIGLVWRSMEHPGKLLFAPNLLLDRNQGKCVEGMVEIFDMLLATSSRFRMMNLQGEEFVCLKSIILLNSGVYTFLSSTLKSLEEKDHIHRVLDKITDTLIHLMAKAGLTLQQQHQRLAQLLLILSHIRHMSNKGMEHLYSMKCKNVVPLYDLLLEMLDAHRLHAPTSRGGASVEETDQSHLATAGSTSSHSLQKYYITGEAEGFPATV

The structures appear in SMILES notation. Values without a mark were called inactive. Records with an inconclusive call do not appear. Activity calls are given as the source filed them. Unless noted, calls come from the whole dose curve; as a rule, active = well fitted curve in the direction sought with a large enough effect in the repeat runs; inconclusive = weak or mixed curves; inactive = no such curve, though single readings can be large; an effect the other way counts as inactive or inconclusive.
% is set by controls: 0 for no effect and ±100 for the full control effect.

Sequence of Androgen receptor (Homo sapiens) (P10275 whole entry, looked up): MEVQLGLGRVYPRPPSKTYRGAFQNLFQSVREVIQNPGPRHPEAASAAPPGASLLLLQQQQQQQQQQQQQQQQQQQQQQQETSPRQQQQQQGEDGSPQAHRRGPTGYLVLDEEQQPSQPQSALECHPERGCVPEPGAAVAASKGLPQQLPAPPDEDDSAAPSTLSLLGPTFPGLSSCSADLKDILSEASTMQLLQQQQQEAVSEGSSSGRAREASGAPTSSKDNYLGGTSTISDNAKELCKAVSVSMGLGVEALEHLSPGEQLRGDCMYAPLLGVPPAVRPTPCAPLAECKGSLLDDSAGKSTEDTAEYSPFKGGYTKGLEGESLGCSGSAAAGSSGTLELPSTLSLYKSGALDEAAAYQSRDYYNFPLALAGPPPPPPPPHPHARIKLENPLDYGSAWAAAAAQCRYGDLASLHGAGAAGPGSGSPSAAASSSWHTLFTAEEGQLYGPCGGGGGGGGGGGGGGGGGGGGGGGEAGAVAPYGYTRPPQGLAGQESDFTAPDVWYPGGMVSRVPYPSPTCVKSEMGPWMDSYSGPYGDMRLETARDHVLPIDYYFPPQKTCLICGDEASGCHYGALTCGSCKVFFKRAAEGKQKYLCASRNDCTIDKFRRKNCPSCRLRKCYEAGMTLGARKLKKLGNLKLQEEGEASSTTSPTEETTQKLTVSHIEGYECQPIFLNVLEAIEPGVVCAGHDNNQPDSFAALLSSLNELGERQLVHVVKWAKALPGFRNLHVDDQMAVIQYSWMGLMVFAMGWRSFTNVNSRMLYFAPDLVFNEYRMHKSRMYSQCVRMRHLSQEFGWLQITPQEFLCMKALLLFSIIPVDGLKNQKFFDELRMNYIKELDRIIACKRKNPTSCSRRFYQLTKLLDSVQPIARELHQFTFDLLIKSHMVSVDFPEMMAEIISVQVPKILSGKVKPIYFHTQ
Sequence of Glucocorticoid receptor (Homo sapiens) (P04150 whole entry, looked up): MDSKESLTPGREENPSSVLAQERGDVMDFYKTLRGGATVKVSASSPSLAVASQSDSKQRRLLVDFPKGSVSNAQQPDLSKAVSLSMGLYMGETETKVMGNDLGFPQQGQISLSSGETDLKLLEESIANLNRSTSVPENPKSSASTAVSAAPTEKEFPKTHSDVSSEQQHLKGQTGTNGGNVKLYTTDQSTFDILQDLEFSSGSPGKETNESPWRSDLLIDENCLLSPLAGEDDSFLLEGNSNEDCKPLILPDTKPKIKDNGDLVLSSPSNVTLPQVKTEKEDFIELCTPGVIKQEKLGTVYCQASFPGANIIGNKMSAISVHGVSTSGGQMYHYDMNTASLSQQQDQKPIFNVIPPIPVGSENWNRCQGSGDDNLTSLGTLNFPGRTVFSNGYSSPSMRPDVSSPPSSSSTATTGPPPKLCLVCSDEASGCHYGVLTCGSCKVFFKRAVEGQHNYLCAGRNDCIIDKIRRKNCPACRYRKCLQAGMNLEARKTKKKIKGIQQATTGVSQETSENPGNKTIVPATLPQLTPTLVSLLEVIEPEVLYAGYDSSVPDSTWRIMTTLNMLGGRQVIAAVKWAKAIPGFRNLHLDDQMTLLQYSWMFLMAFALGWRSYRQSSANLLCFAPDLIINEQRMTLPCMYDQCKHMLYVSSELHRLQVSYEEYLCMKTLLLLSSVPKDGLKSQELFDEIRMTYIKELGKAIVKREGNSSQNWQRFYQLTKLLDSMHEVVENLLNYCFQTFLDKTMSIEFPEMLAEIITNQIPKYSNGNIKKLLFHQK
Sequence of Acetylcholinesterase (Homo sapiens) (P22303 whole entry, looked up): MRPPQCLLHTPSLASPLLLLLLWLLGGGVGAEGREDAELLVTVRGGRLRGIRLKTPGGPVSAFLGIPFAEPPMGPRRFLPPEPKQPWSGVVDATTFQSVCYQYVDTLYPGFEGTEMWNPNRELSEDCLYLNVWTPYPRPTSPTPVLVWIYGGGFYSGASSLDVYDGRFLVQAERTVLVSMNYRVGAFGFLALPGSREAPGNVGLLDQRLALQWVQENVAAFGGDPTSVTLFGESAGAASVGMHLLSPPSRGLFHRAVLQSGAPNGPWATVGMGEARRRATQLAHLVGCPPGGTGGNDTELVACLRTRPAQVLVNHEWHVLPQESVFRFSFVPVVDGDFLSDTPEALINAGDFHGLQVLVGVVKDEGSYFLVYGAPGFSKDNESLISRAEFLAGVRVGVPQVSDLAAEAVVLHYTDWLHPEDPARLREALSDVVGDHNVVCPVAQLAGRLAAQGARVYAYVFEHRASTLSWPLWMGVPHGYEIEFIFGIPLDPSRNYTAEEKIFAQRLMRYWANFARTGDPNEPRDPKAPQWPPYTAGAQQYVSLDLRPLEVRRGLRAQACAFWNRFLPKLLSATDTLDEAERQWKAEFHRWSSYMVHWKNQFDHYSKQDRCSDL

For `CCC1C(=O)OCC1Cc1cncn1C` (configuration not stated), the Potency entry in [1], in test [2], in test [3], in test [4], in test [6] and in [7] was “inactive” in each case. The Potency result in test [8] and in test [9] was “inactive” each time. In [5], the activity change, positive = activation is 4.65% [at 42.5 µM].

For the molecule `Nc1ccc(N)c2ccccc12`, the Potency in test [10] was 24500 nM (active). In addition, in test [5], the activity change, positive = activation is -69.5%. Moreover, the Potency entry in [11], in [6], in test [7], in test [8] and in [9] was “inactive” each time.

For the molecule `O=P(OC(CCl)CCl)(OC(CCl)CCl)OC(CCl)CCl`, the Potency entry in test [4], in test [11], in [6], in [7], in [8] and in test [9] was “inactive” throughout.

In the case of `NCC(O)c1cccc(O)c1` (configuration not stated), the Potency result in test [12], in test [10], in [13], in [14], in test [15] and in test [16] was “inactive” throughout. Further, the Potency result in [17] was “inactive”.

With `CC(=O)O[C@H]1CC[C@H]2[C@@H]3CCC4=CC(=O)CCC4=C3C=C[C@]12C`, the Potency result in test [12] and in test [17] was “inactive” in each case. The values for the Potency in test [10] and in test [16] were 2680 nM (active) and 1.7 nM (active), respectively.

In the case of `CCC1(C)CC(=O)NC(=O)C1`, the Potency result in test [12], in [10] and in test [13] was “inactive” in each case.

Take `CC(=O)OO`: the Potency entry in [12] and in test [13] was “inactive” throughout.

On to `CCC(=O)O[C@@](Cc1ccccc1)(c1ccccc1)[C@@H](C)CN(C)C`, for which the Potency result in [12] and in [13] was “inactive” in each case.

`O=C1CN(O)C(c2ccccc2)=c2cc(Cl)ccc2=N1`: the Potency result in [12], in test [10], in [14], in test [15], in [16] and in test [17] was “inactive” each time.

Regarding `C=CCN(C1=NCCN1)c1c(Cl)cccc1Cl`, the Potency result in test [12], in test [10] and in test [13] was “inactive” in each case.

On to `COC(COC(N)=O)C1=C(N2CC2)C(=O)C(C)=C(N2CC2)C1=O` (configuration not stated), for which the Potency entry in test [12] and in test [16] was “inactive” throughout. Further, the Potency in test [13] is 4.7 nM (active); in test [17], 1330 nM (active).

For the molecule `CCNCC(O)c1cccc(O)c1` (configuration not stated), the Potency result in [10] and in test [13] was “inactive” in each case.

As to `Clc1ccc2c(c1)C(c1ccccc1)=NCc1nncn1-2`, the Potency entry in test [12], in test [10], in test [15], in [16] and in test [17] was “inactive” in each case.

For `CN[C@H]1C[C@@H](N)[C@H](O)[C@@H](O[C@@H]2O[C@H](CO)[C@H](O)[C@@H]3OC4(O[C@H]23)O[C@H](C(N)CO)[C@H](O)[C@H](O)[C@H]4O)[C@@H]1O` (some centres not stated), the Potency result in test [13] and in test [18] was “inactive” each time.

For the molecule `Cc1ccccc1-n1c(C)nc2ccccc2c1=O`, the Potency result in test [12], in test [10] and in test [18] was “inactive” in each case. For the same molecule, the Potency in [13] was 60400 nM (active).

Regarding `C[C@]12CC[C@H]3[C@@H](CCC4=C(O)C(=O)CC[C@@H]43)[C@@H]1CC[C@@H]2OC(=O)CCC1CCCC1`, the Potency result in test [12] and in test [13] was “inactive” throughout.

Turning to `C[C@@H](Cc1ccccc1)N(C)C`, the Potency result in [12], in test [13], in [14], in [15], in test [16] and in test [17] was “inactive” throughout.

For the molecule `CCC(=O)O[C@]1(c2ccccc2)CCN(C)C[C@H]1C`, the Potency result in test [12], in test [14], in [15], in test [16] and in test [17] was “inactive” in each case.

On to `[S]=[Sb](=[S])[S][Sb](=[S])=[S]`, for which the Potency result in test [10] and in test [13] was “inactive” throughout.

`C#CC(C)(O)CC` (configuration not stated): the Potency result in [10], in [13] and in [18] was “inactive” throughout.

With `c1cc2c(c(NC3=NCCN3)c1)CCCC2`, the Potency entry in test [12], in test [10], in [14], in test [16] and in test [17] was “inactive” in each case.

Regarding `COC1=CC=C2[C@H]3Cc4ccc(OC)c5c4[C@@]2(CCN3C)[C@H]1O5`, the Potency entry in [12], in [10] and in test [18] was “inactive” each time.

Source of the values: PubChem BioAssay (Tox21).
